# Reference: PubChem BioAssay (NCATS)
# Records with an inconclusive call do not appear. Entries that show only a call come without a potency. Active and inactive are the calls of the source. The call rests on the fitted dose curve; in most records, active means well fitted inhibition curve with a large enough effect; inconclusive means small, poorly fitted or top-dose-only effect; inactive means no such curve, though single readings can be large or run the other way.
# Experiment: BET inhibitor-based combinations targeting novel dependencies in MECOM-rearranged (r) AML: HNT-34 cell line (AID 2202234); further: nearly all actives have a fitted effect of over 35% in size
# Conditions: HNT-34 AML viability, CellTiter-Glo luminescence, 48 h; series mostly up to 46 µM
# From the text: Ecotropic viral insertion site 1 (EVI1) is located on chromosome 3q26.2 as part of the MECOM (MDS and EVI1 complex) locus. Under normal hematopoiesis, EVI1 is a regulator of hematopoietic stem cell maintenance and self-renewal and EVI1 levels decrease as the cells differentiate. In approximately 5-10% of de novo acute myeloid leukemia (AML) EVI1 is aberrantly expressed, including Chromosomal inv(3)(q21;q26.2) or t(3;3)(q21;q26.2) alterations (MECOM-r) that account for about 50% of AML with EVI1 overexpression 31. AMLs with high levels of EVI1 have a poor prognosis and an overall survival time averaging between 10-14 months. EVI1 overexpression confers resistance in leukemia cells, highlighting the need to develop new targeted therapies for EVI1 overexpressing AMLs. Here, we performed an unbiased chemical drug screening by evaluating the single agent activity of a collection of 2,480 oncology-focused, approved and investigational drugs (NCATS Mechanism Interrogation Plates, MIPE v5.0) against a panel of seven AML cell lines. These included four MECOM-r cell-lines (AML-191, AML-194, UCSD-AML1 and HNT-34) and three non-MECOM-r AMLs (MV4-11, OCI-AML3 and SET-2). Exploiting the mechanistic redundancy built in the library, we identified target-level sensitivities in MECOM-r AML cells and relative activity as compared to other AML subtypes.
# A collection of 2480 mechanistically annotated dugs (MIPE v5.0) was used to screen four 3q26.2 rearranged AML cell lines and three non-3q26.2 rearranged AML cell lines. This library purposely exploits redundancy by including multiple inhibitors of key onco-targets, while simultaneously encompassing mechanistic diversity, targeting more than 800 distinct mechanisms of action. Briefly, cells were seeded in 5 uL of growth media using a Multidrop Combi dispenser into 1536 well white polystyrene tissue culture treated plates (Corning) at a density of 500cells/well. For each cell-line, for each of the 2480 drugs in MIPE v5.0 library, an 11-point dose curve was generated via a 1536 pin-tool. Plates were incubated for 48 hr at standard incubator conditions, covered by a stainless steel gasketed lid to prevent evaporation. Cell viability was determined by luminescence based, Cell Titer Glo assay (Promega). In detail, 3 uL of Cell Titer Glo were added to each well and plates were incubated at room temperature for 15 min with a stainless-steel lid in place. Luminescence readings were taken using a Viewlux (PerkinElmer) with a 2 s exposure time per plate. Compound dose-response curves were normalized to DMSO and empty well controls on each plate. Quantitative drug activity data from dose-response curves was determined utilizing area Under the Curve (AUC) and Z-transformed AUC (Z-AUC, a mean-centering transformation applied to each individual cell-line screened).
# Potency means the concentration at half of the fitted maximal effect.
row,Compound,Potency
1,CCOCc1nc2c(N)nc3ccccc3c2n1CC(C)(C)O,inactive
2,CC(C)(C#N)c1cc(Cn2cncn2)cc(C(C)(C)C#N)c1,inactive
3,Cc1nc2cnc3ccc(C#Cc4cccnc4)cc3c2n1-c1ccc(C(C)(C)C#N)cc1,525 nM (active)
4,CCOC(=O)[C@H]1O[C@@H]1C(=O)N[C@@H](CC(C)C)C(=O)NCCC(C)C,inactive
5,O=c1[nH]c(=O)n(C2CCCO2)cc1F (stereo not given),inactive
6,CC(C)NCC(O)COc1ccc(CCOCC2CC2)cc1 (stereo not given),inactive
7,C[C@]12CCC(=O)C=C1CC[C@@H]1[C@@H]2[C@@H](O)C[C@@]2(C)[C@H]1CC[C@]2(O)C(=O)CO,inactive
8,CC(=O)OCC(=O)[C@@]1(O)[C@H](C)C[C@H]2[C@@H]3C=C(C)C4=Cc5c(cnn5-c5ccccc5)C[C@]4(C)[C@@H]3[C@@H](O)C[C@@]21C,inactive
9,Cc1cc(Nc2cc(N3CCN(C)CC3)nc(/C=C/c3ccccc3)n2)n[nH]1,525 nM (active)
10,CCOc1cc(C(=O)Nc2ccc(Cl)c(-c3nc4ccccc4[nH]3)c2)cc(OCC)c1OCC,14800 nM (active)
11,COc1cc2ncnc(Nc3cccc(Cl)c3)c2cc1OC,13200 nM (active)
12,COc1ccc2cc3[n+](cc2c1OC)CCc1cc2c(cc1-3)OCO2,23500 nM (active)
13,C=CC(=O)Nc1cccc(Oc2nc(Nc3ccc(N4CCN(C)CC4)cc3)ncc2Cl)c1,2350 nM (active)
14,C[C@]12CC[C@@H]3c4ccc(O)cc4CC[C@H]3[C@H]1[C@@H](O)[C@@H](O)[C@H]2O,inactive
15,O=C1C(Cl)=C(NCCN2CCOCC2)C(=O)c2ncccc21,5900 nM (active)
16,CCC(c1ccc(O)cc1)C(CC)c1ccc(O)cc1 (stereo not given),inactive
17,Cc1ccc(S(=O)(=O)OCC(=O)Nc2ccc(C(=O)O)c(O)c2)cc1,inactive
18,O=C(O)Cn1nnc(-c2cc(N3CCC(Oc4cc(F)ccc4Br)CC3)no2)n1,inactive
19,NCCS(=O)(=O)O,inactive
20,COCCOc1nc(-c2ccc(Cl)c(Cl)c2)n(-c2ccc(NC(=O)CCl)cc2)n1,662 nM (active)

row,Compound,Potency
1,O=C(NCC1CCCCN1)c1cc(OCC(F)(F)F)ccc1OCC(F)(F)F (stereo not given),inactive
2,COc1cc(C(=O)NC2CCN(C)CC2)ccc1Nc1ncc2c(n1)N(C1CCCC1)CCC(=O)N2C(C)C,16600 nM (active)
3,CC(C)c1cc(CNc2nc(Nc3cc(C4CC4)[nH]n3)cc(N3CCN(C)CC3)n2)on1,93.4 nM (active)
4,COC[C@H](NC(=O)c1cnc(C)s1)C(=O)N[C@@H](COC)C(=O)N[C@@H](Cc1ccccc1)C(=O)[C@@]1(C)CO1,93.4 nM (active)
5,COCCN1CCN(Cc2ccc(-c3n[nH]c4c3C(=O)c3c(NC(=O)NN5CCOCC5)cccc3-4)cc2)CC1,166 nM (active)
6,CCCCN(CCCC)C(=O)CN1C[C@H](c2ccc3c(c2)OCO3)[C@@H](C(=O)O)[C@@H]1c1ccc(OC)cc1,inactive
7,COc1cccc(OCCCN)c1-c1cc(Nc2cnc(C#N)cn2)n[nH]1,59 nM (active)
8,CC1CNc2c(cccc2S(=O)(=O)N[C@@H](CCCN=C(N)N)C(=O)N2CC[C@@H](C)C[C@@H]2C(=O)O)C1 (stereo not given in full),inactive
9,C=C1C(=O)[C@@]23C(CC[C@@H]1[C@H]2O)[C@@]12CO[C@]3(O)[C@@H](O)[C@@H]1C(C)(C)CC[C@@H]2O (stereo not given in full),2350 nM (active)
10,NC(=O)OCC(COC(N)=O)c1ccccc1,inactive
11,C=CC(=O)Nc1cccc(Nc2nc(Nc3ccc(Oc4ccnc(C(=O)NC)c4)cc3)ncc2F)c1,8330 nM (active)
12,COc1cc2nc(-c3cc(F)ccc3O)nc(N[C@@H]3CNC[C@H]3C(C)(C)O)c2cc1OC,4680 nM (active)
13,CCNC1(C(N)=O)CCN(c2ncnc3c2nc(-c2ccccc2Cl)n3-c2ccc(Cl)cc2)CC1,26300 nM (active)
14,CS(=O)(=O)OCCCCOS(C)(=O)=O,inactive
15,CNC(=O)c1nn(C)c2c1C(C)(C)Cc1cnc(Nc3ccc(N4CCN(C)CC4)cc3)nc1-2,263 nM (active)
16,CC(C)[C@H](C(=O)Nc1ccc(C(=O)NO)cc1)c1ccccc1,833 nM (active)
17,NC(=O)c1cccc(-c2cc(Nc3ccc(OC(F)(F)F)cc3)ncn2)c1,1860 nM (active)
18,COc1c(N2C[C@@H]3CCCN[C@H]3C2)c(F)cc2c(=O)c(C(=O)O)cn(C3CC3)c12,inactive
19,CCCOc1ccc(C(=O)OCCN(CC)CC)cc1N,inactive
20,O=[N+]([O-])c1ccc(-c2nc(-c3ccc(F)cc3)c(-c3ccncc3)[nH]2)cc1,inactive
